Screens (PubChem BioAssay)
In the library only some 3.7% were active in any assay of this set; here they are far more common.
BoNT A protease – BoNT/A light chain protease inhibitors, primary screen, biochemical, flow cytometry, MLPCN library; multiplex microsphere protease substrate cleavage; inhibition, % at 10 µM; 0.17% of 360,000 active; AID 588499, 2011
Autofluor counter – counter-screen for toxin protease inhibitors: compound fluorescence. compound autofluorescence counterscreen, microsphere flow cytometry; active compounds read high. fluorescence intensity (concentration not given with the values). 3.1% of 360,000 active; in the data active = fluorescence intensity above about 16000; inconclusive = no clear call, values can overlap the other calls
Anthrax LF inh2 – Bacillus anthracis LF protease inhibitors, primary screen, biochemical, multiplex microsphere, MLPCN library | 0.12% of 360,000 active | Lethal factor (Bacillus anthracis), P15917 | AID 588501, 2011 | multiplex microsphere protease cleavage assay | inhibition, % at 10 µM
MazEF act – activators of E. coli MazEF toxin-antitoxin RNase, primary screen, biochemical, fluorescence, uHTS | AID 504720, 2011 | Endoribonuclease toxin MazF (Escherichia coli (strain K12)), P0AE70 | FAM/BHQ RNA-DNA oligo cleavage fluorescence, 5 h | 0.32% of 350,000 active | activation, % at 20 µM; in the data active = activation above about 50%
Target sequence (P0AE70 whole entry, looked up): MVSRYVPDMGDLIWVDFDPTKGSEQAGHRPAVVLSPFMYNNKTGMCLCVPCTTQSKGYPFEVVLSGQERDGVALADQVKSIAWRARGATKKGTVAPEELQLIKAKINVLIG
BoNT-F LC inh – BoNT/F light chain protease inhibitors, primary screen, biochemical, flow cytometry, MLPCN library; 0.22% of 360,000 active; inhibition, % at 10 µM; Multiplex microsphere protease cleavage assay; AID 588497, 2011; Botulinum neurotoxin type F light chain protease (Clostridium botulinum); in the data active = inhibition above about 35%, passing the limit was not always enough; inconclusive = no clear call, values can overlap the other calls
Hits are given with their value; 0 = inactive; ? = inconclusive; - = not tested or not shown. Cut-off read from the data, not from the text of the source, unless noted: active = inhibition above about 30%; inconclusive = no clear call, values can overlap the other calls; inactive = below that.

SMILES	BoNT A protease	Autofluor counter	Anthrax LF inh2	MazEF act	BoNT-F LC inh
COc1ccc(S(=O)(=O)NC(C)c2ccc3c(c2)OCCO3)cc1 (stereo not given)	0	0	0	0	0
Cc1ccc(S(=O)(=O)Nc2nc(C)c(NC(=O)OCCCl)s2)cc1	0	21860	0	0	0
COc1ccc(N/C=C(\C#N)c2nc3ccccc3n2C)c(OC)c1	0	18044	0	0	0
CC1CCCN(CC(O)CN)C1 (stereo not given)	0	17684	0	0	0
COc1ccc(N(CC(=O)Nc2ccc(S(=O)(=O)N3CCCCC3)cc2)S(C)(=O)=O)cc1OC	?	19464	0	0	0
O=C(COc1ccccc1F)N1N=C(c2cccs2)CC1c1ccco1 (stereo not given)	?	0	?	0	?
COc1ccc(N2C(=O)NC(=O)/C(=C\c3ccc([N+](=O)[O-])s3)C2=O)cc1	0	0	0	0	0
CN(C)c1ccc(N/C=C/C(=O)c2ccc(F)cc2)cc1	?	20250	0	105	0
CCNC(=O)C1(C)CCN(C(=O)c2ccccc2C(F)(F)F)C1 (stereo not given)	0	0	0	-	0
CN(C)c1ccnc(SCc2ccccc2Cl)c1C#N	0	22367	0	0	0
Oc1ccc2ccccc2c1C=NCc1ccccc1	-	-	-	0	-
Nc1c(C(=O)NC2CCCC2)c2nc3ccccc3nc2n1N	0	0	0	0	0
CCCNc1cc(C)c(C#N)c2nc3ccccc3n12	0	0	0	0	0
COc1ccc(-c2nc3c4ccccc4ccn3c2Cc2ccccc2)cc1OC	0	0	0	-	0
CCCc1c(O)nc(SCCN(CC)CC)[nH]c1=O	0	0	0	0	0
CC1CCc2c(sc(NC(=O)COC(=O)c3ccccc3NCc3ccco3)c2C#N)C1 (stereo not given)	0	22501	0	0	0
COc1ccc(-c2cc(CCC(=O)N3CCN(c4cc(C)ccc4C)CC3)on2)cc1	0	0	0	0	0
CC1(C)CC(NC(=O)c2cccc(S(=O)(=O)N(Cc3ccccc3)c3ccccc3)c2)CC(C)(C)N1	-	-	-	0	-
CC(C)OC(=O)CSc1nnc(-c2ccc(Cl)cc2Cl)n1N	0	22841	0	0	0
N#C/C(=C\c1cc(Cl)ccc1O)C(=O)NC1CCCCC1	0	0	0	0	0
CCCOc1ccc(-c2nc(C#N)c(N3CCN(CC)CC3)o2)cc1	0	0	0	0	0
O=C(O)/C(=N/NC(=O)c1ccc(Cl)cc1)c1ccccc1	?	0	31	0	?
O=C(O)CNS(=O)(=O)c1cccc2nsnc12	0	22948	0	0	0
CC(C)Nc1nc(NC(C)C)nc(NS(=O)(=O)c2ccc(N)cc2)n1	0	?	0	0	0
NC(=O)c1cc2c3ccccc3ccn2c1-c1ccccc1	0	0	0	51	0
SMILES	BoNT A protease	Autofluor counter	Anthrax LF inh2	MazEF act	BoNT-F LC inh
O=C(c1nn2cccnc2c1Cl)N1CCN(c2ccccc2)CC1	0	0	0	0	0
O=S(=O)(c1ccc(NC(=S)N2CCCCC2)cc1)N1CCCCC1	0	0	0	0	0
O=C(NCc1ccccc1)c1ccc(S(=O)(=O)NCc2ccco2)cc1	0	0	0	0	0
OCCCn1c(-c2ccccc2)nc(=S)c2c1CCCC2	?	21784	0	0	0
O=C(CSc1nnc(Cc2cccs2)n1CCc1ccccc1)N1CCCc2ccccc21	0	23460	0	0	0
CC1CCCN(C(=O)COC(=O)CNC(=O)c2sc3ccccc3c2Cl)C1 (stereo not given)	0	0	0	0	0
CCNC(=O)NC(=O)CSc1ccc(S(=O)(=O)N(C)C2CCCCC2)cn1	0	0	0	0	0
Cc1cccc(N2CCN(Cc3ccc4c(c3)OCO4)CC2)c1C	0	0	0	0	0
CCC(CO)NCc1ccc2c(c1)n(C)c(=O)n2C (stereo not given)	0	16488	0	0	0
Cc1cc(C)c(OCCNCc2ccccc2)c(C)c1	0	0	0	0	0
O=C(O)CCCC(=O)OCCc1cc2ccccc2c(=O)o1	0	0	0	0	0
O=C(Nc1cccn(Cc2c(Cl)cccc2Cl)c1=O)c1ccccc1Cl	?	21806	0	0	0
CCCC(C)(C)C(=O)N1CCC1(C)C(=O)NS(=O)(=O)c1ccc(Br)cc1 (stereo not given)	0	0	0	-	0
CCOC(=O)c1nn(-c2ccc(Cl)cc2)c2nc(-c3ccc(C)cc3)c(C#N)c(=O)n12	0	0	0	0	0
O=C(CSc1ncn(-c2ccccc2)n1)Nc1ccc2c(c1)OCCO2	0	24180	0	0	0
Cc1cccc(NC(=O)NCCN2CCN(c3ccccc3)CC2)c1C	0	0	0	0	0
O=C(COC(=O)c1ccccc1C(=O)c1ccc(Cl)c([N+](=O)[O-])c1)NC1CCCCCC1	0	23481	0	0	0
O=C(CCNC(=O)c1ccc(Br)o1)NCc1ccccc1Cl	0	0	0	0	0
CC1CCCC(NC(=O)CN2CCN(S(=O)(=O)c3ccc(Br)s3)CC2)C1C (stereo not given)	0	0	0	0	?
N#Cc1c(SCC(N)=O)nsc1SCc1ccc(Cl)cc1	?	22700	0	0	0
Cc1cc(Nc2ccccc2N2CCOCC2)n2ncnc2n1	0	16563	0	0	0
Cn1nnnc1SCCNCc1ccccc1OCc1ccc(Cl)cc1	0	0	0	0	0
CCn1c(/C=C/c2ccccc2)nc2ccccc21	0	0	0	0	0
CCOC(=O)C1CCN(C(=O)CCNC(=O)c2cc(OC)c(OC)c(OC)c2)CC1	0	16426	0	0	0
Cc1ccc(N2CC(C(=O)Nc3nnc(C(C)C)s3)CC2=O)cc1 (stereo not given)	0	22336	0	0	0
SMILES	BoNT A protease	Autofluor counter	Anthrax LF inh2	MazEF act	BoNT-F LC inh
COc1ccc(N2CCN(C(=O)c3ccc(S(=O)(=O)N4CCCC4)cc3)CC2)cc1	0	0	0	0	0
CN=C1SC(CC(=O)Nc2cc(Cl)ccc2Cl)C(=O)N1C (stereo not given)	0	21833	0	0	0
CC(C)c1ccc(NC(=O)C2CC(=O)N(C(C)C)C2)cc1 (stereo not given)	0	0	0	0	?
CCN(Cc1ccccc1)S(=O)(=O)c1ccc(S(=O)(=O)N2CCN(C)CC2)cc1	0	0	0	0	0
COc1ccc(Cn2nnnc2C(c2cc3ccc(OC)cc3[nH]c2=O)N2CCC(C)CC2)cc1 (stereo not given)	0	31718	0	0	0
COc1ccc(CN=CC2=C(O)CC(C)(C)CC2=O)cc1	0	24658	0	0	0
Fc1cccc(/C=N/Nc2nncc3ccccc23)c1	0	0	0	0	0
